Screening data deposited in PubChem BioAssay by University of Kansas High Throughput Screening Laboratory.
Pf apPOL block – Pf-apPOL DNA polymerase inhibition. inhibition, % at 10 µM. AID 1794808. 0.25% of 210,000 active. Recombinant Pf-apPOL, molecular beacon fluorescence, 1.5 h
mHTT CaM bind – inhibitors of human mutant huntingtin-calmodulin interaction; P42858; AlphaScreen His-mHTT/GST-CaM binding, luminescence; inhibition, % at 15 µM; 3.6% of 190,000 active; AID 1671202
A number is an active result; . = inactive; / = not tested or not shown. Only some compounds are listed: those with a hit (about 3.6% of all), similar ones and a draw of the others. Cut-off read from the data, not from the text of the source: active = inhibition above about 50%; inactive = the rest.

SMILES | Pf apPOL block | mHTT CaM bind
N#CC1=C(N)C(C#N)(C#N)C(c2ccc(Cl)c(Cl)c2)C2CCCC=C12 (configuration not stated) | . | 100.0
CCC(C)NC(=O)N1CCC2(CC1)Nc1cc(F)ccc1-n1cccc12 (configuration not stated) | . | .
O=C(COc1ccccc1)N1CCN(C(=O)c2ccco2)CC1 | . | .
CC(C)(C)n1nc2c(c1NC(=O)c1c(F)cccc1Cl)CSC2 | . | .
O=C(c1ccc2c(c1)CC(=O)N2Cc1ccccc1)N1CCN(c2ccccn2)CC1 | . | 54.5
Cc1nc(NC(=O)CCc2c(C)[nH]c(=O)n(C)c2=O)sc1C(=O)OC(C)C | . | .
Cc1ccc2c(c1C)-n1cccc1C1(CCN(C(=O)Cc3ccccc3Cl)CC1)N2 | . | 56
COc1cccc2cc(C(=O)Nc3ccc(C)cc3C)c(=O)oc12 | . | .
CC1CN(C2=NC(=O)/C(=C/c3cn[nH]c3-c3ccccc3)S2)CC(C)O1 (configuration not stated) | 65.7 | .
COc1ccc(C2CC(c3ccc(F)cc3)=NN2C(=O)CN2CCCCC2C)cc1 (configuration not stated) | . | .
COc1ccccc1C1CC(c2ccccc2O)=NC2(CCN(C(C)C)CC2)N1 (configuration not stated) | . | 65.7
Clc1ccc(Cl)c(OCCCCN2CCNCC2)c1 | . | .
COc1ccc(NC(=O)COc2ccc(Cl)cc2C)cc1 | . | .
COc1ccc(/C=C2\C=C(c3ccccc3)N(c3ccccc3O)C2=O)cc1 | . | 76
Cc1ccccc1C(=O)N1CCC2(CC1)NC(=O)c1cccc(Cl)c1N2 | . | .
Cc1oc2ccc(OC(=O)C3CCCCC3)cc2c1C(=O)OC(C)C | . | .
O=C(CC1(O)C(=O)N(CCc2ccccc2)c2ccccc21)c1cccs1 (configuration not stated) | . | .
O=C(c1cccc(F)c1)N1CCCC2(CC(c3ccccc3)=CO2)C1 (configuration not stated) | . | 100.0
CCOc1ccc(-c2c(C#N)c(N)n3c(nc4ccccc43)c2C#N)cc1OC | . | .
O=C(c1cccnc1SCc1cccc(F)c1)N1CCN(c2ccccn2)CC1 | . | .
COc1ccc(NC(=O)c2cc3cccc(OC)c3oc2=O)c(OC)c1 | 100 | .
COc1ccc(C2CC(=O)Nc3n[nH]c(-c4ccccc4)c32)cc1 (configuration not stated) | . | .
COc1ccc(CCNC(=O)Cc2ccc(OC)c(OC)c2)cc1OC | . | /
O=[N+]([O-])c1ccc(C2CNC(c3ccccc3)O2)cc1 (configuration not stated) | . | .
Cc1noc(COC2CCN(C(=O)c3nn(C)c4ccccc34)CC2)n1 | . | .
SMILES | Pf apPOL block | mHTT CaM bind
O=C1C(Nc2ccc(Br)cc2)=C(n2nnc3ccccc32)C(=O)c2ccccc21 | . | .
CN(C)c1ccc(CNS(=O)(=O)c2ccc3[nH]c4c(c3c2)CCCCC4)cc1 | . | 55
COc1cc(C2Nc3c(Cl)cccc3C3C=CCC32)cc(OC)c1OC (configuration not stated) | . | 70
O=C1C(=O)N(CCCCN2C(=O)C(=O)c3ccccc32)c2ccccc21 | . | .
O=c1[nH]c(-c2ccc(F)cc2)cn1-c1cccc(Br)c1 | . | .
CCSc1nnc(NC(=O)c2ccc(N3CCCC3)nn2)s1 | . | .
COc1ccc(C=C2Oc3c(ccc4c3CN(Cc3cccnc3)CO4)C2=O)c(OC)c1 | . | .
Cc1cc(C(=O)N2CCc3c(nc4cc(-c5ccccc5Cl)[nH]n4c3=O)C2)nn1C | . | .
O=C(CC(c1ccccc1)c1ccccc1)NCCn1nc(-c2ccco2)ccc1=O | . | 69
Nc1nc(-c2ccccc2)cs1 | . | .
CCOc1ccc(NC2=CC(=NS(=O)(=O)c3ccc(F)cc3)c3ccccc3C2=O)cc1 | . | 67
COc1cccc2c1OC(C)(C)N1N=C(c3ccco3)CC21 (configuration not stated) | . | 55
FC(F)(F)c1cccc(N=Cc2c(-c3ccccc3)nc3n2CCS3)c1 | . | /
COc1ccc(-c2[nH]ncc2CN2CCCC2c2c(C)noc2C)cc1 (configuration not stated) | . | .
CCCN1CC=C2C(C#N)=C(N)C(C#N)(C#N)C(c3ccccc3Cl)C2C1 (configuration not stated) | . | .
O=C(CC1(O)C(=O)N(Cc2ccccc2)c2ccccc21)c1ccc(Br)s1 (configuration not stated) | . | 52
COc1cccc(NC(=O)CN2C(=O)c3ccc([N+](=O)[O-])cc3C2=O)c1 | . | .
O=S1(=O)c2c(cccc2N2CCSCC2)Oc2ccccc2CN1Cc1cn(Cc2cccc(F)c2)nn1 | . | .
N#CC1=C(N)N(c2ccc(Br)cc2)C2=C(C(=O)CCC2)C1c1ccsc1 (configuration not stated) | . | .
COc1ccc(C2C3=C(CCCC3=O)Nc3ncnn32)cc1Br (configuration not stated) | . | .
Cc1ccc([C@H]2C[C@@H](O)[C@H](n3cc(C4CC4)nn3)CN2Cc2cccs2)cc1 | . | .
CC1(C)CC(=O)C2=C(C1)Nc1nc(-c3cccc(Cl)c3)nn1C2c1ccc2c(c1)OCO2 (configuration not stated) | . | 61
CCOC(=O)C(C#N)=Cc1ccc([N+](=O)[O-])o1 | . | /
Cc1nnc2c(NC(=O)c3ccccn3)cccn12 | . | .
COc1ccc(N2CCN(C(=O)C3CCCN(c4ccncc4)C3)CC2)cc1 (configuration not stated) | . | .
SMILES | Pf apPOL block | mHTT CaM bind
Cc1cc(C)c(S(=O)(=O)Nc2ncccn2)c(C)c1 | . | .
COc1ccc(C(=O)NN=Cc2coc3ccccc3c2=O)cc1 | . | /
CC1(C)C2CCC1(C)C(OCC(O)CN1CCCCC1)C2 (configuration not stated) | . | .
O=C1Nc2ccc(F)cc2/C1=C/c1ccc(F)cc1 | . | .
CCOC(=O)CSc1nc(Nc2ccccc2)c2cnc(N3CCOCC3)nc2n1 | . | /
CCCNC(=O)c1cnc2c(c(C)nn2C)c1Nc1ccc(C)cc1 | . | .
CCn1c2ccc(Br)cc2c2nc3ccccc3nc21 | . | .
CCOC(=O)C(NC(=O)c1cccc(Cl)c1)(Nc1nc2ccccc2s1)C(F)(F)F (configuration not stated) | . | /
CC1=C(C(=O)Nc2ccccc2)C(c2ccc(F)cc2)NC(=O)N1 (configuration not stated) | . | .
Cc1cc(NC(=O)CN2CCc3ccccc3C2C(=O)N2CCCCC2)ccc1F (configuration not stated) | . | .
O=C1C=CC(=NS(=O)(=O)c2ccccc2)C=C1Br | . | 57.0
Cn1cc(-c2nc(C(=O)NCc3cccc(F)c3)cs2)c2cccnc21 | . | 91
Cc1ccc(-n2cc3c(c2-c2ccccc2)c(=O)n(C)c(=O)n3C)c(C)c1 | 83 | .
Cc1nnsc1C(=O)N1CCC(CNC(=O)CSCc2ccccc2)CC1 | . | .
O=C(c1ccc2c(c1)CC(=O)N2Cc1ccccc1)N1CCCCC1 | . | .
CC(C)OC(=O)COc1ccc2c(c1)OC(=Cc1ccccc1Cl)C2=O | . | .
O=C(Cn1[nH]c2c(cnc3ccc(Cl)cc32)c1=O)Nc1cccc(Cl)c1 | . | .
O=[N+]([O-])c1cccc2c1NC(c1cccc(Cl)c1Cl)C1CC=CC21 (configuration not stated) | . | 73
Cc1ccc(Nc2cc(C)nc3ccnn23)cc1 | . | .
Cc1nc(CSc2ccc3nnc(-c4ccccn4)n3n2)cs1 | . | 76.0
Cn1nc(-c2nc(-c3cccc(F)c3)no2)c2c1CCN(C(=O)c1cccs1)C2 | . | 61
O=C1CC(NCc2ccccn2)C(=O)N1c1ccc(F)cc1 (configuration not stated) | . | 100.3
